# Over roughly 18,000 sequences, “TetR repression strength (sort-seq, GFP reporter)” has its median near 0.23; the highest 2% begin near 0.68. This excerpt belongs to a sample that is enriched for the highest values.
# Molecular target: TetR (class B, Tn10) (UniProt P04483)
# Test: TetR repression strength (sort-seq, GFP reporter) (relative to tetO2 = 1); higher = stronger repression
# Conditions: E. coli
# Outline: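 E. coli SIG10-MAX carried a low-copy plasmid library with eight randomized operator positions between a constitutive promoter and sfGFP, with TetR constitutively expressed. Cells grew 5 h at 37 °C in LB with 50 µg/mL chloramphenicol, then 10^6 cells were FACS-sorted into 13 fluorescence bins, each Illumina-sequenced. Repression strength is the top bin index plus one minus the read-weighted mean bin, divided by the wild-type operator value. Three independent transformations; variants with ≥30 reads in all replicates and CV ≤0.5 were averaged.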
# Sequence of TetR (class B, Tn10) (P04483 whole entry): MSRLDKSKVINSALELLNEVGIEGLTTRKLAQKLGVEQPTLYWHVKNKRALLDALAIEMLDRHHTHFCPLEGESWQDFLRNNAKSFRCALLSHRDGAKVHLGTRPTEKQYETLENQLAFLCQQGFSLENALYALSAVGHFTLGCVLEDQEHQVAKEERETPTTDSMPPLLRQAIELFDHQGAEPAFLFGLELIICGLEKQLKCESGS
row,Sequence,TetR repression strength
1,TCCCCAGGAGTGGGCGAGA,0.894
2,TCCCAGTCAGTCTTTGAGA,0.726
3,TCCCAGCGAGTTACAGAGA,0.238
4,TCCCCATCAGTGGTAGAGA,0.417
5,TCCCTTTCAGTGATGGAGA,0.574
6,TCCCTCATAGTGCTCGAGA,0.581
7,TCCCGATCAGTGACTGAGA,0.427
8,TCCCACCCAGTAGTGGAGA,0.211
9,TCCCCCAGAGTTAACGAGA,0.207
10,TCCCGTTCAGTGCTAGAGA,0.681
11,TCCCTCGCAGTGGATGAGA,0.323
12,TCCCAATCAGTTGAAGAGA,0.279
13,TCCCGGGCAGTGATAGAGA,0.571
14,TCCCCAGGAGTCTAGGAGA,0.284
15,TCCCGGGCAGTAATCGAGA,0.121
16,TCCCGTCCAGTCTGAGAGA,0.152
17,TCCCTATCAGTCACCGAGA,0.789
18,TCCCTTTGAGTGGACGAGA,0.246
19,TCCCTTTCAGTGACCGAGA,0.946
20,TCCCGCCGAGTAGGCGAGA,0.34
21,TCCCTGATAGTGCTCGAGA,0.215
22,TCCCGTGGAGTGTCCGAGA,0.821
23,TCCCTGATAGTGGGGGAGA,0.0581
24,TCCCCCCCAGTCTAGGAGA,0.8

row,Sequence,TetR repression strength
1,TCCCCCCGAGTACGTGAGA,0.839
2,TCCCAGCAAGTTATGGAGA,0.701
3,TCCCGGCCAGTGGAGGAGA,0.19
4,TCCCCTGTAGTGTGCGAGA,0.297
5,TCCCCATCAGTTCCGGAGA,0.207
6,TCCCTATCAGTGGTCGAGA,0.532
7,TCCCTCAGAGTTCCAGAGA,0.313
8,TCCCCATGAGTAATTGAGA,0.334
9,TCCCTATCAGTGGCAGAGA,0.771
10,TCCCTATCAGTAGGCGAGA,0.414
11,TCCCTTATAGTGGGGGAGA,0.161
12,TCCCTATGAGTAAAAGAGA,0.24
13,TCCCTGCTAGTGGAGGAGA,1.14
14,TCCCGTCTAGTTTCCGAGA,0.169
15,TCCCTCTGAGTGCTCGAGA,0.315
16,TCCCGGGCAGTACACGAGA,0.318
17,TCCCTATTAGTAGTGGAGA,0.683
18,TCCCCGTAAGTGCAGGAGA,0.21
19,TCCCCGTGAGTACGTGAGA,0.226
20,TCCCCAGAAGTGATTGAGA,1.1
21,TCCCTTTTAGTCTATGAGA,0.858
22,TCCCGTGCAGTGCTAGAGA,0.38
23,TCCCTACTAGTACGGGAGA,0.394
24,TCCCCAAGAGTTTGGGAGA,0.217

row,Sequence,TetR repression strength
1,TCCCTATCAGTGATTGAGA,0.939
2,TCCCTATAAGTCGTAGAGA,0.503
3,TCCCTTACAGTGCGTGAGA,0.183
4,TCCCGTCGAGTTAGTGAGA,0.366
5,TCCCAAGGAGTGGTAGAGA,1.18
6,TCCCTCAAAGTGTACGAGA,0.165
7,TCCCAGTAAGTGTCGGAGA,0.811
8,TCCCTAGTAGTTGTTGAGA,0.308
9,TCCCTGGCAGTTAGGGAGA,0.365
10,TCCCTTTGAGTCTATGAGA,0.804
11,TCCCAGCCAGTCGGGGAGA,0.184
12,TCCCCTTAAGTGGTAGAGA,0.201
13,TCCCCGAGAGTCCTAGAGA,0.235
14,TCCCCAAGAGTCGACGAGA,0.264
15,TCCCCATTAGTGTACGAGA,0.425
16,TCCCATTTAGTCTGTGAGA,0.192
17,TCCCTCGAAGTGGGGGAGA,0.0994
18,TCCCGTGCAGTGCCCGAGA,0.361
19,TCCCACTTAGTTGCTGAGA,0.19
20,TCCCGGCCAGTTGTTGAGA,0.199
21,TCCCTTCCAGTATCAGAGA,0.0836
22,TCCCCAAGAGTCTTGGAGA,0.193
23,TCCCTATCAGTGTTCGAGA,0.777
24,TCCCTAAAAGTTTGAGAGA,0.334

row,Sequence,TetR repression strength
1,TCCCACGGAGTCACCGAGA,0.205
2,TCCCTATCAGTGCCGGAGA,1.06
3,TCCCTGCCAGTTCATGAGA,0.0931
4,TCCCACCAAGTAGGAGAGA,0.285
5,TCCCGAACAGTGTGTGAGA,0.161
6,TCCCAATTAGTTTGAGAGA,0.313
7,TCCCTAAGAGTCCTCGAGA,0.353
8,TCCCAGCCAGTTATGGAGA,0.169
9,TCCCTTATAGTGTAGGAGA,0.0398
10,TCCCCGAGAGTGCCAGAGA,0.411
11,TCCCGGGTAGTTAGTGAGA,0.166
12,TCCCAGTGAGTGATAGAGA,0.528
13,TCCCAGGCAGTCCGTGAGA,0.2
14,TCCCAGGCAGTAGGCGAGA,0.205
15,TCCCCTCGAGTGCCGGAGA,0.442
16,TCCCTGTGAGTGACGGAGA,0.115
17,TCCCTAACAGTGAAAGAGA,0.575
18,TCCCAGAGAGTAGCAGAGA,0.294
19,TCCCTAGGAGTACGCGAGA,0.226
20,TCCCGGAGAGTTGAGGAGA,0.193
21,TCCCGAGGAGTGCTCGAGA,0.126
22,TCCCGTAGAGTGCAAGAGA,0.396
23,TCCCAACAAGTGAATGAGA,0.336
24,TCCCTTTTAGTGTATGAGA,0.271

row,Sequence,TetR repression strength
1,TCCCGGGCAGTAGGCGAGA,1.05
2,TCCCCATGAGTAGTCGAGA,1.03
3,TCCCACCGAGTGAGAGAGA,0.43
4,TCCCTATAAGTGATAGAGA,0.994
5,TCCCTTGTAGTGAATGAGA,0.277
6,TCCCGTCGAGTCAGGGAGA,0.367
7,TCCCGGCTAGTGTGGGAGA,0.221
8,TCCCTTTCAGTGAGAGAGA,0.566
9,TCCCTCTAAGTTATAGAGA,0.703
10,TCCCTGTGAGTTGGTGAGA,0.656
11,TCCCGTCGAGTGGGAGAGA,0.494
12,TCCCCAAAAGTGTGGGAGA,0.821
13,TCCCTTTCAGTTTTGGAGA,0.151
14,TCCCGGCGAGTAGAGGAGA,0.248
15,TCCCGAAGAGTAAGTGAGA,0.207
16,TCCCTATCAGTGCGTGAGA,0.546
17,TCCCCACAAGTATCAGAGA,0.752
18,TCCCTATCAGTTATTGAGA,0.504
19,TCCCCAGCAGTGATTGAGA,1.1
20,TCCCGGGCAGTGGGCGAGA,0.253
21,TCCCACTCAGTTAGGGAGA,0.268
22,TCCCTGAGAGTTGGTGAGA,0.164
23,TCCCCTTAAGTGTATGAGA,0.348
24,TCCCATGTAGTGTGGGAGA,0.203

row,Sequence,TetR repression strength
1,TCCCGAGGAGTTGGCGAGA,0.14
2,TCCCTCTCAGTGTGGGAGA,0.234
3,TCCCGATAAGTTGCGGAGA,0.185
4,TCCCAAATAGTGGGAGAGA,0.214
5,TCCCTATAAGTTATTGAGA,0.433
6,TCCCAGGGAGTGTTAGAGA,0.263
7,TCCCGTTGAGTCGGCGAGA,0.157
8,TCCCTATCAGTCCTCGAGA,0.747
9,TCCCAACCAGTTTTAGAGA,0.399
10,TCCCCCGCAGTCCCTGAGA,0.333
11,TCCCGTAAAGTGTGAGAGA,0.0929
12,TCCCAGTGAGTGCGCGAGA,0.286
13,TCCCGAGCAGTGTGAGAGA,0.175
14,TCCCAGTGAGTCTTTGAGA,0.339
15,TCCCGTCGAGTGCCGGAGA,0.363
16,TCCCATCTAGTGTGTGAGA,0.253
17,TCCCGTAAAGTTCAAGAGA,0.415
18,TCCCGGATAGTTGATGAGA,0.285
19,TCCCAACTAGTAAATGAGA,0.567
20,TCCCGCTTAGTCCTCGAGA,0.44
21,TCCCATTGAGTCCTAGAGA,0.304
22,TCCCAGAGAGTACTAGAGA,0.336
23,TCCCATACAGTGAGTGAGA,0.176
24,TCCCGACCAGTATGCGAGA,0.0346

row,Sequence,TetR repression strength
1,TCCCAACCAGTAATGGAGA,0.713
2,TCCCAGGGAGTACTCGAGA,0.275
3,TCCCAACTAGTCGACGAGA,0.701
4,TCCCCCAAAGTGAAGGAGA,0.104
5,TCCCCGCAAGTTGATGAGA,0.85
6,TCCCTGTCAGTCATAGAGA,0.617
7,TCCCGATGAGTCAGTGAGA,0.38
8,TCCCGATCAGTTAGGGAGA,0.313
9,TCCCGCTCAGTGCCTGAGA,0.348
10,TCCCGGGAAGTCTGGGAGA,1.24
11,TCCCTAGTAGTACGCGAGA,0.0159
12,TCCCTTTGAGTCGCAGAGA,0.386
13,TCCCATTTAGTTCGGGAGA,1.09
14,TCCCTTGGAGTTAGGGAGA,0.2
15,TCCCCTGGAGTCCTGGAGA,0.439
16,TCCCGATCAGTGCTAGAGA,0.657
17,TCCCCCCTAGTGGACGAGA,0.178
18,TCCCGTGGAGTGCCTGAGA,0.0904
19,TCCCGATAAGTGGCCGAGA,0.171
20,TCCCGTATAGTCGGGGAGA,0.216
21,TCCCCTTAAGTCGAGGAGA,0.157
22,TCCCTTTTAGTGATAGAGA,0.512
23,TCCCTGTCAGTACAGGAGA,0.118
24,TCCCAATCAGTCATCGAGA,0.557

row,Sequence,TetR repression strength
1,TCCCACTTAGTAAGTGAGA,0.141
2,TCCCGCTCAGTGGTAGAGA,0.428
3,TCCCTCATAGTGGGCGAGA,0.213
4,TCCCGAGCAGTGTGTGAGA,0.222
5,TCCCGACAAGTAGCTGAGA,0.187
6,TCCCGCTGAGTGCCAGAGA,0.341
7,TCCCGGATAGTCTTTGAGA,0.125
8,TCCCCTTAAGTACAGGAGA,0.72
9,TCCCTATCAGTAATAGAGA,0.878
10,TCCCTGTCAGTGCTCGAGA,0.534
11,TCCCTTCAAGTGCCCGAGA,0.415
12,TCCCTATTAGTCCCAGAGA,0.32
13,TCCCGATTAGTAAGGGAGA,0.207
14,TCCCGGCTAGTAGCAGAGA,0.0201
15,TCCCGCTGAGTGTCAGAGA,1.09
16,TCCCTTCGAGTTCTGGAGA,0.328
17,TCCCAGAAAGTCGGGGAGA,0.0115
18,TCCCAAAGAGTGGGCGAGA,0.0498
19,TCCCTACAAGTGTTTGAGA,0.295
20,TCCCGCTGAGTTAGAGAGA,0.0464
21,TCCCGTATAGTGGGGGAGA,0.0618
22,TCCCTATTAGTGATAGAGA,0.878
23,TCCCGATAAGTAGCTGAGA,0.921
24,TCCCGTACAGTATAGGAGA,0.0753

row,Sequence,TetR repression strength
1,TCCCGGGGAGTTAATGAGA,0.944
2,TCCCGTGCAGTCATTGAGA,0.276
3,TCCCGTGGAGTGTTCGAGA,0.914
4,TCCCAGTCAGTCCCAGAGA,0.365
5,TCCCACCAAGTCAATGAGA,0.943
6,TCCCATGTAGTCCTGGAGA,0.341
7,TCCCGTAAAGTGTTAGAGA,0.696
8,TCCCTGTGAGTGCTCGAGA,1.14
9,TCCCTCATAGTATGTGAGA,0.257
10,TCCCATAAAGTTCATGAGA,0.36
11,TCCCCTTCAGTTACTGAGA,0.28
12,TCCCTGTCAGTTGGAGAGA,0.36
13,TCCCTCTCAGTTAGAGAGA,0.726
14,TCCCTGGAAGTAATCGAGA,0.241
15,TCCCTTGAAGTCAGTGAGA,0.236
16,TCCCGGATAGTGACCGAGA,0.131
17,TCCCAATGAGTAGGGGAGA,0.0811
18,TCCCGTCGAGTCCCGGAGA,0.402
19,TCCCGGAGAGTGCTGGAGA,1.07
20,TCCCCTGAAGTCTTCGAGA,0
21,TCCCTAATAGTCCTCGAGA,0.385
22,TCCCTATCAGTCGTAGAGA,0.557
23,TCCCCAAGAGTAGATGAGA,0.739

# — a collection of fitness landscapes (doi:10.1038/s41467-024-54723-y)
